Results: PubChem BioAssay AID1159580 (chemical genetic matrix, 2015)
The whole screen tested about 5,500 compounds, of which about 2,000 (36%) were called active. Inconclusive results (about 18%) are left out. Cut-off read from the data, not from the text of the source: active = normalized growth mostly below about 0.91 (no sharp cut-off); inconclusive = no clear call, values can overlap the other calls; inactive = mostly above about 0.92. This is one part of the list.

Test: chemical genetic growth profiling, strain panel (AID 1159580);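 note: tested at 20 µM; growth read once vehicle control cultures reached saturation at 30 °C; 1 = growth at the plate median or of vehicle wells; lower values mean less growth of the strain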
Conditions: growth OD

Measured: normalized growth

COC(=O)/C(=C1\OC(=O)C(c2ccccc2)=C1O)c1ccccc1
active: S. cerevisiae deletion strains, locus YLR113W, strain HOG1, stronger effect = lower value 0.827
inactive: S. cerevisiae deletion strains, locus YJL187C, strain SWE1, stronger effect = lower value 0.98 | S. cerevisiae deletion strains, locus YJR043C, strain POL32, stronger effect = lower value 1.02 | S. cerevisiae deletion strains, locus YJR066W, strain TOR1, stronger effect = lower value 0.902 | S. cerevisiae deletion strains, locus YKL009W, strain mrt4, stronger effect = lower value 1.01 | S. cerevisiae deletion strains, locus YKL068W, stronger effect = lower value 0.965 | S. cerevisiae deletion strains, locus YKL085W, strain MDH1 (second series), stronger effect = lower value 0.965 | S. cerevisiae deletion strains, locus YKL085W, strain MDH1, stronger effect = lower value 0.965 | S. cerevisiae deletion strains, locus YKL160W, strain elf1, stronger effect = lower value 0.969 | S. cerevisiae deletion strains, locus YKR001C, strain vps1, stronger effect = lower value 1.03 | S. cerevisiae deletion strains, locus YKR026C, strain gcn3, stronger effect = lower value 0.935 | S. cerevisiae deletion strains, locus YKR091W, strain srl3, stronger effect = lower value 0.965 | S. cerevisiae deletion strains, locus YLL001W, strain dnm1, stronger effect = lower value 0.97 | S. cerevisiae deletion strains, locus YLL026W, stronger effect = lower value 0.974 | S. cerevisiae deletion strains, locus YLL041C, strain sdh2, stronger effect = lower value 0.956 | S. cerevisiae deletion strains, locus YLR027C, strain aat2, stronger effect = lower value 0.969 | S. cerevisiae deletion strains, locus YLR039C, strain RIC1, stronger effect = lower value 1.03 | S. cerevisiae deletion strains, locus YLR058C, strain SHM2, stronger effect = lower value 1.01 | S. cerevisiae deletion strains, locus YLR102C, strain apc9, stronger effect = lower value 0.988 | S. cerevisiae deletion strains, locus YLR221C, strain rsa3, stronger effect = lower value 0.981 | S. cerevisiae deletion strains, locus YLR258W, strain gsy2, stronger effect = lower value 0.985 | S. cerevisiae deletion strains, locus YLR262C, strain YPT6 (second series), stronger effect = lower value 0.915 | S. cerevisiae deletion strains, locus YLR262C, strain YPT6, stronger effect = lower value 1 | S. cerevisiae deletion strains, locus YLR268W, strain sec22, stronger effect = lower value 1.03 | S. cerevisiae deletion strains, locus YLR320W, strain mms22, stronger effect = lower value 0.981 | S. cerevisiae deletion strains, locus YLR330W, strain CHS5, stronger effect = lower value 0.996 | S. cerevisiae deletion strains, locus YLR342W, strain FKS1 (second series), stronger effect = lower value 1 | S. cerevisiae deletion strains, locus YLR342W, strain FKS1, stronger effect = lower value 0.976 | S. cerevisiae deletion strains, locus YLR357W, strain rsc2, stronger effect = lower value 1.01 | S. cerevisiae deletion strains, locus YLR370C, strain arc18, stronger effect = lower value 0.97 | S. cerevisiae deletion strains, locus YLR371W, strain rom2, stronger effect = lower value 1 | S. cerevisiae deletion strains, locus YLR384C, strain iki3, stronger effect = lower value 0.982 | S. cerevisiae deletion strains, locus YLR418C, strain cdc73, stronger effect = lower value 0.996 | S. cerevisiae deletion strains, locus YML016C, strain PPZ1, stronger effect = lower value 1.01 | S. cerevisiae deletion strains, locus YML032C, strain rad52, stronger effect = lower value 0.987 | S. cerevisiae deletion strains, locus YML120C, strain ndi1, stronger effect = lower value 0.985 | S. cerevisiae deletion strains, locus YML124C, strain tub3, stronger effect = lower value 0.993 | S. cerevisiae deletion strains, locus YMR058W, strain fet3, stronger effect = lower value 0.981 | S. cerevisiae deletion strains, locus YMR078C, strain ctf18, stronger effect = lower value 1 | S. cerevisiae deletion strains, locus YMR125W, strain sto1, stronger effect = lower value 0.982 | S. cerevisiae deletion strains, locus YMR129W, stronger effect = lower value 0.965 | S. cerevisiae deletion strains, locus YMR205C, strain PFK2, stronger effect = lower value 0.965 | S. cerevisiae deletion strains, locus YMR223W, strain ubp8, stronger effect = lower value 0.98 | S. cerevisiae deletion strains, locus YMR231W, strain pep5, stronger effect = lower value 0.98 | S. cerevisiae deletion strains, locus YMR307W, strain GAS1, stronger effect = lower value 1.1 | S. cerevisiae deletion strains, locus YNL067W, strain RPL9B, stronger effect = lower value 1.03 | S. cerevisiae deletion strains, locus YNL071W, strain lat1, stronger effect = lower value 0.98 | S. cerevisiae deletion strains, locus YNL128W, strain TEP1, stronger effect = lower value 1.02 | S. cerevisiae deletion strains, locus YNL183C, strain NPR1, stronger effect = lower value 0.899 | S. cerevisiae deletion strains, locus YNL209W, strain ssb2, stronger effect = lower value 0.967 | S. cerevisiae deletion strains, locus YNL233W, strain BNI4, stronger effect = lower value 1.02 | S. cerevisiae deletion strains, locus YNL248C, strain rpa49, stronger effect = lower value 0.985 | S. cerevisiae deletion strains, locus YNL250W, strain rad50, stronger effect = lower value 0.998 | S. cerevisiae deletion strains, locus YNL271C, strain bni1, stronger effect = lower value 0.986 | S. cerevisiae deletion strains, locus YNL298W, strain CLA4, stronger effect = lower value 0.982 | S. cerevisiae deletion strains, locus YNL307C, strain MCK1, stronger effect = lower value 0.988 | S. cerevisiae deletion strains, locus YNL322C, strain KRE1 (second series), stronger effect = lower value 0.953 | S. cerevisiae deletion strains, locus YNR049C, strain mso1, stronger effect = lower value 0.959 | S. cerevisiae deletion strains, locus YNR052C, strain pop2, stronger effect = lower value 1.01 | S. cerevisiae deletion strains, locus YOL006C, strain TOP1, stronger effect = lower value 1.17 | S. cerevisiae deletion strains, locus YOL012C, strain htz1 0.689 | S. cerevisiae deletion strains, locus YOL147C, strain pex11, stronger effect = lower value 0.99 | S. cerevisiae deletion strains, locus YOR001W, strain rrp6, stronger effect = lower value 0.974 | S. cerevisiae deletion strains, locus YOR061W, strain CKA2, stronger effect = lower value 0.999 | S. cerevisiae deletion strains, locus YOR069W, strain VPS5, stronger effect = lower value 0.995 | S. cerevisiae deletion strains, locus YOR070C, strain gyp1, stronger effect = lower value 0.976 | S. cerevisiae deletion strains, locus YOR080W, strain dia2, stronger effect = lower value 0.982 | S. cerevisiae deletion strains, locus YOR083W, strain WHI5, stronger effect = lower value 0.968 | S. cerevisiae deletion strains, locus YOR106W, strain vam3, stronger effect = lower value 1.01 | S. cerevisiae deletion strains, locus YOR136W, strain idh2, stronger effect = lower value 1 | S. cerevisiae deletion strains, locus YOR144C, strain elg1, stronger effect = lower value 0.984 | S. cerevisiae deletion strains, locus YOR184W, strain ser1, stronger effect = lower value 1.01 | S. cerevisiae deletion strains, locus YOR231W, strain MKK1, stronger effect = lower value 0.903 | S. cerevisiae deletion strains, locus YOR265W, strain rbl2, stronger effect = lower value 0.961 | S. cerevisiae deletion strains, locus YOR270C, strain vph1, stronger effect = lower value 0.974 | S. cerevisiae deletion strains, locus YOR290C, strain snf2, stronger effect = lower value 0.948 | S. cerevisiae deletion strains, locus YOR316C, strain cot1, stronger effect = lower value 0.981 | S. cerevisiae deletion strains, locus YPL051W, strain arl3, stronger effect = lower value 0.983 | S. cerevisiae deletion strains, locus YPL055C, strain LGE1, stronger effect = lower value 1.05 | S. cerevisiae deletion strains, locus YPL078C, strain atp4, stronger effect = lower value 0.972 | S. cerevisiae deletion strains, locus YPL106C, strain sse1, stronger effect = lower value 0.966 | S. cerevisiae deletion strains, locus YPL240C, strain hsp82, stronger effect = lower value 0.956 | S. cerevisiae deletion strains, locus YPL241C, strain CIN2, stronger effect = lower value 0.989 | S. cerevisiae deletion strains, locus YPL256C, strain CLN2, stronger effect = lower value 0.865 | S. cerevisiae deletion strains, locus YPR119W, strain clb2, stronger effect = lower value 0.99 | S. cerevisiae deletion strains, locus YPR141C, strain kar3, stronger effect = lower value 0.965 | S. cerevisiae deletion strains, locus YPR163C, strain tif3, stronger effect = lower value 0.997 | S. cerevisiae deletion strains, locus YPR167C, strain met16, stronger effect = lower value 0.983 | S. cerevisiae deletion strains, strain wtn01, stronger effect = lower value 1.01 | S. cerevisiae strains, strain wild type, stronger effect = lower value 0.992
